Assay results as given in publication PMC7862700, “An all-to-all approach to the identification of sequence-specific readers for epigenetic DNA modifications on cytosine”.

Columns and labels:
Assay in all cases: DAPPL (digital affinity profiling via proximity ligation, sequencing); 10 mM Tris-HCl pH 7.5, 50 mM NaCl, 1 mM DTT, 4% glycerol, room temperature, 30 min; GST-TFs on glutathione beads, 16-mer random dsDNA library, 0.1% formaldehyde crosslink after washing; high values mean tight binding
Conditions in all cases: protein: recombinant; tags: N-terminal GST; dsDNA, one strand shown
FLI1 = target: T1, FLI1 (Homo sapiens, UniProt Q01543 1-452)
T1 sequence: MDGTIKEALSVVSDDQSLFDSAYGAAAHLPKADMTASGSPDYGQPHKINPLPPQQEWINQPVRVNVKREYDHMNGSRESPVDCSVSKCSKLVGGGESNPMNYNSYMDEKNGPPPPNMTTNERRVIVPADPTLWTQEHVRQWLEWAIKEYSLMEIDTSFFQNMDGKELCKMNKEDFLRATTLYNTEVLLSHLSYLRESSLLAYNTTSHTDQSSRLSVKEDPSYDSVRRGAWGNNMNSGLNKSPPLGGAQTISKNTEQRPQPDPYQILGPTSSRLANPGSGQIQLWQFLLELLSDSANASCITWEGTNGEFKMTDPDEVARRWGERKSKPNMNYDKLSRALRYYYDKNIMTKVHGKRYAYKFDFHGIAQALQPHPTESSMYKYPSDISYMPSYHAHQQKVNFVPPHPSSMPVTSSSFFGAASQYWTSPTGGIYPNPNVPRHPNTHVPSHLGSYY
Procedure, shortened: (§1)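 Binding signal is each hexamer's read frequency for a factor divided by its frequency in the tag-only sample. The factors were GST-fused human transcription factors from yeast, captured on glutathione beads, DNA-barcoded and pooled with that sample. Pools were incubated with 200 nmole of a random double-stranded 16-mer DNA library in Tris/NaCl/DTT/glycerol buffer at room temperature for 30 min, then washed, crosslinked with 0.1% formaldehyde, proximity-ligated with BsaI/T4 ligase (1 h, 37 °C), PCR-amplified and sequenced on an Illumina NextSeq500.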

ELK1 = target: T2, ELK1 (Homo sapiens, UniProt P19419 1-428)
T2 sequence: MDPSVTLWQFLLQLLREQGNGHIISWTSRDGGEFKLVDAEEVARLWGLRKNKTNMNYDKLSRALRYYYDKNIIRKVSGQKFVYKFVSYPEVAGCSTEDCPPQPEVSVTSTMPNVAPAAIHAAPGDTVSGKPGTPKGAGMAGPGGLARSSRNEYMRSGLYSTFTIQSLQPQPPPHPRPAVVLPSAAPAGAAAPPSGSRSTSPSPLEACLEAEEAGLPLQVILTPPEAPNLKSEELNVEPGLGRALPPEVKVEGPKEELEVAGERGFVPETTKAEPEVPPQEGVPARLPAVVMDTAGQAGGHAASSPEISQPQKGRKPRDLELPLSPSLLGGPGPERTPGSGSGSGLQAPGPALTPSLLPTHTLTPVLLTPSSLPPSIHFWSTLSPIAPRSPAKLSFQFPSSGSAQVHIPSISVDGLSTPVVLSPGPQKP
Procedure, shortened: as §1

GABPA = target: T3, GABPA (Homo sapiens, UniProt Q06546 1-454)
T3 sequence: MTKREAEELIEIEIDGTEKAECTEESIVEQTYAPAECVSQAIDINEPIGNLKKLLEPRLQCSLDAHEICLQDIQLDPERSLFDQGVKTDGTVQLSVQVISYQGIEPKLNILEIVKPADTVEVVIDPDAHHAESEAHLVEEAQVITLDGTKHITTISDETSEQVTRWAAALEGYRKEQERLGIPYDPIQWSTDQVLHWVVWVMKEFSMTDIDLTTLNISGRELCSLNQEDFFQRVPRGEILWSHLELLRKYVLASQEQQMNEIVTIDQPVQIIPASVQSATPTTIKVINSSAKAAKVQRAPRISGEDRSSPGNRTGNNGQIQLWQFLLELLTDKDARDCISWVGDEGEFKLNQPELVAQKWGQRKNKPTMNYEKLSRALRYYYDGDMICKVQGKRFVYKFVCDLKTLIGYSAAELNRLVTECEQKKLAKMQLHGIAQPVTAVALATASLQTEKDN
Procedure, shortened: as §1

ERG = target: T4, ERG (Homo sapiens, UniProt P11308 1-479)
T4 sequence: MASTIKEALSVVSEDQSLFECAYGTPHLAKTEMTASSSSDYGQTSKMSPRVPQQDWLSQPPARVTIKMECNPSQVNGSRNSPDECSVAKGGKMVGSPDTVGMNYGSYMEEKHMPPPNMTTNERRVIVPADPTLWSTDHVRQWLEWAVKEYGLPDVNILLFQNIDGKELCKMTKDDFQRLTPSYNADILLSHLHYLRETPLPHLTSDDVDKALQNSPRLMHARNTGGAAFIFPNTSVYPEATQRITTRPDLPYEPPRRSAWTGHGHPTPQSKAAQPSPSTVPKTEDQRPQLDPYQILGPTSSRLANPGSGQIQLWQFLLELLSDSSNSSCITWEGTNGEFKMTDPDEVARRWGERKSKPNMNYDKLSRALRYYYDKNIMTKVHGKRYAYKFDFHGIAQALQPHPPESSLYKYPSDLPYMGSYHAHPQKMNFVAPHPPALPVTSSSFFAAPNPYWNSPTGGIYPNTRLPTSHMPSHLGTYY
Procedure, shortened: as §1

ELF1 = ELF1 (Homo sapiens, UniProt P32519 1-619)
ELF1, sequence (P32519 whole entry): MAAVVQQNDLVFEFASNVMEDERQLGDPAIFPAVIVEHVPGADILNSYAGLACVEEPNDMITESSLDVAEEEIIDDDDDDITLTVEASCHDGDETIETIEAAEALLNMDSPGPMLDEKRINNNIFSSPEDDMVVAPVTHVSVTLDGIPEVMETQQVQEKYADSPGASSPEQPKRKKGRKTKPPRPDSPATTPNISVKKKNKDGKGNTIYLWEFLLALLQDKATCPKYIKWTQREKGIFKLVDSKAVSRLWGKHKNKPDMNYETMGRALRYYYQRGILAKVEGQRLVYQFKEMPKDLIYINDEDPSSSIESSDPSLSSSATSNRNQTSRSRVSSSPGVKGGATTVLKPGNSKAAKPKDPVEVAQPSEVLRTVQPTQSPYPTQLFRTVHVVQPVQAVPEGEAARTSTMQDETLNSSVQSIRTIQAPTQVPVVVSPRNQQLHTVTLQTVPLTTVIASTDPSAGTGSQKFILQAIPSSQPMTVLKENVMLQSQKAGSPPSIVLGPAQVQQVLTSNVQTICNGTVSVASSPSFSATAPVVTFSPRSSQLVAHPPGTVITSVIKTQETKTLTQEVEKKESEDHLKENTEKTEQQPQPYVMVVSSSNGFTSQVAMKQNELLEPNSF
Procedure, shortened: as §1

EHF = target: T5, EHF (Homo sapiens, UniProt Q9NZC4 1-300)
T5 sequence: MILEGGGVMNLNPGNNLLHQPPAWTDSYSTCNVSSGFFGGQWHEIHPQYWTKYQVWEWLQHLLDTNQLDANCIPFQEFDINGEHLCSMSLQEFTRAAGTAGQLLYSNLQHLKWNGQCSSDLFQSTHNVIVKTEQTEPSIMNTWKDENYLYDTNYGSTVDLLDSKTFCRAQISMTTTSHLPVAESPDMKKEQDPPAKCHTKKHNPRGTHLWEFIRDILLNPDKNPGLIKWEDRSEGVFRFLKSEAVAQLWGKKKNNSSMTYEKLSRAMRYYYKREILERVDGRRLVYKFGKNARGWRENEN
Procedure, shortened: as §1

SPI1 = SPI1 (Homo sapiens, UniProt P17947 1-270)
Procedure, shortened: as §1

SPIB = SPIB (Homo sapiens, UniProt Q01892 1-262)
SPIB, sequence (Q01892 whole entry): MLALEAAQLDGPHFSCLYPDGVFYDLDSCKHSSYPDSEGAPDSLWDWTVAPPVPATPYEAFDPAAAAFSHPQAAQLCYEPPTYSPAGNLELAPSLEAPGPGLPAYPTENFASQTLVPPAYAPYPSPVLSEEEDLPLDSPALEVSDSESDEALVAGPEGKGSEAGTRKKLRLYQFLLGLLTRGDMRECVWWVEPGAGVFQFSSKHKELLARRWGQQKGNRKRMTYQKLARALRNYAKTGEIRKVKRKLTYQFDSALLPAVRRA
Procedure, shortened: as §1

ELK3 = target: T6, ELK3 (Homo sapiens, UniProt P41970 1-407)
T6 sequence: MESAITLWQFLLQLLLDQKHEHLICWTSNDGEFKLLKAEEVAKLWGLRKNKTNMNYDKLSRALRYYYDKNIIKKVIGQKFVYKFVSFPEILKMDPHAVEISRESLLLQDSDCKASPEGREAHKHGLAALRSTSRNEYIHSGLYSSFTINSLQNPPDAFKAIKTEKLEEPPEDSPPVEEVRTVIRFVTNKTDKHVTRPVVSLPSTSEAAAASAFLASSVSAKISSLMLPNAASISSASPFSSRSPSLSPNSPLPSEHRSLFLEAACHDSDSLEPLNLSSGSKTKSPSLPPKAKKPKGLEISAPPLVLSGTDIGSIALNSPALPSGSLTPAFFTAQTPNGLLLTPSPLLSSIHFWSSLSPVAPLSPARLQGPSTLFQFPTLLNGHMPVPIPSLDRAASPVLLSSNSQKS
Procedure, shortened: as §1

TGGCAA
binding signal (FLI1): 1.23 fold enrichment (6-mer frequency, TF over GST control) | binding signal (ELK1): 1.21 fold enrichment (6-mer frequency, TF over GST control) | binding signal (GABPA): 1.22 fold enrichment (6-mer frequency, TF over GST control) | binding signal (ERG): 1.15 fold enrichment (6-mer frequency, TF over GST control) | binding signal (ELF1): 1.2 fold enrichment (6-mer frequency, TF over GST control) | binding signal (EHF): 1.16 fold enrichment (6-mer frequency, TF over GST control) | binding signal (SPI1): 1.2 fold enrichment (6-mer frequency, TF over GST control) | binding signal (SPIB): 1.32 fold enrichment (6-mer frequency, TF over GST control) | binding signal (ELK3): 1.11 fold enrichment (6-mer frequency, TF over GST control)
